LASV entry inh – Lassa virus entry inhibition; Potency, µM (doses to about 37.9 µM), without a hit: at the highest dose activity change, negative = inhibition, usual class: inhibitors; 300,000 compounds, 1.2% hits; Lassa virus pseudotype entry inhibition, cell reporter; AID 540256; calls by dose curve; tested in HEK293 cells; further: potency means the concentration at half of the fitted maximal effect; nearly all actives have a fitted effect of over 50% in size
HCV inh – HCV inhibition; Huh7.5.1 HCVcc-Cre infection, luciferase reporter, 44 h; Potency, µM (doses to about 41.8 µM), inactives show at the top dose activity change, negative = inhibition, most hits filed as inhibitors; 340,000 compounds, 3.4% hits; AID 651820; active means well fitted inhibition curve with a large enough effect; inconclusive means small, poorly fitted or top-dose-only effect, or another doubt; inactive means no such curve, though single readings can be large or run the other way; further: potency means the concentration at half of the fitted maximal effect
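Infectious HCV cell culture screen: compound-treated cells (1,000/well, pre-plated 4 h) are infected with HCVcc-Cre at roughly 0.5 moi and grown 44 h. Infection is quantified by luciferase signal after 15 min substrate incubation at room temperature.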
HCMV inh – inhibitors of human cytomegalovirus; HFF cells, HCMV-luciferase reporter, 72 h; hits give low values; activity change, negative = inhibition, % at 57.5 µM; 410,000 compounds, 4.5% hits; in the data active means activity change below about -60%; inconclusive means no clear call, values can overlap the other calls; inactive means above about -39%
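After 16 h attachment at 37C, HFF cells received test compound and HCMV-luciferase (1 PFU/cell); reporter luminescence read 72 h later, data normalized against buffer-only and known inhibitor Salinomycin.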
MARV entry inh – blocks Marburg virus binding to or entry into cells | 300,000 compounds, 1.8% hits | Marburg virus pseudotyped entry inhibition, cell reporter | Potency, µM (series often up to 37.8 µM), for inactives: at the highest dose activity change, negative = inhibition, actives largely listed as inhibitors | AID 540276; calls by dose curve; tested in HEK293 cells; further: potency means the concentration at half of the fitted maximal effect
VACV mCherry inh – inhibitors of vaccinia virus infection (mCherry reporter signal); Vaccinia virus mCherry reporter infection, fluorescence; AID 720579; 310,000 compounds, 0.63% hits; Potency, µM (doses to about 36.5 µM), for inactives: at the top dose activity change, negative = inhibition, usual class: inhibitors; calls by dose curve; tested in A549 cells; further: potency means the concentration at half of the fitted maximal effect; nearly all actives have a fitted effect of over 35% in size
Vaccinia Venus – inhibitors of vaccinia virus (Venus reporter) | Vaccinia virus Venus reporter expression, fluorescence | Potency, µM (series often up to 36.5 µM), for inactives: at the highest dose activity change, negative = inhibition, most hits filed as inhibitors | 330,000 compounds, 0.46% hits; calls by dose curve; tested in A549 cells; further: potency means the concentration at half of the fitted maximal effect; nearly all actives have a fitted effect of over 30% in size
* = called active by the depositor; i = inactive; ? = inconclusive; . = no result shown; ! = not active in a repeat; [ ] = remark or other dose. This is a sample that favours compounds with a hit; in the whole collection about 7.8% have one here. On the % scale 0 is the no-effect control and ±100 the full control effect.

SMILES | LASV entry inh | HCV inh | HCMV inh | MARV entry inh | VACV mCherry inh | Vaccinia Venus
OC1(c2cccnc2)CCN(Cc2ccc3c(c2)CN(Cc2cc(F)ccc2F)CCO3)CC1 | . | . | . | . | -15.9% | -2.9%
CCC1=C/C(=C/c2sc3ccccc3[n+]2CC)CC(C)(C)C1 | 4.1%[46.1 µM] | ? | -39.8 | -32.6%[46.1 µM] | -4.0% | -10.5%
CN(C)C(=O)Oc1ccc2c(c1)O/C(=C\c1cccc([N+](=O)[O-])c1)C2=O | . | 8.0% | 19.7 | . | . | .
CCOC(=O)Cc1csc(NC(=O)C2C3C=CC(C3)C2C(=O)O)n1 (stereo not given) | 21.9% | 0.1% | -101.5* | 7.3%[46.1 µM] | . | -11.2%
COc1ccc(C)cc1NC(=O)c1nnn(-c2c(C)cccc2C)c1C | 9.7%[46.1 µM] | . | -23.5 | ? | -12.0% | -6.8%
CCc1ccc(NC(=O)c2ccc(F)c(S(=O)(=O)NCc3ccc(Cl)c(Cl)c3)c2)cc1 | ? | . | 53.7 | . | -12.4% | -18.5%
Cc1onc(-c2ccccc2)c1CNS(=O)(=O)c1cccc(Br)c1 | -10.1% | -6.4% | -73.0* | ? | -3.1%[7.34 µM] | -2.0%[7.34 µM]
COc1ccccc1-n1c(/C=C/c2ccccc2)nc2ccccc2c1=O | -3.1%[46.1 µM] | . | 18.3 | . | -21.9% | -22.0%
COc1cc(/C=C/c2nc3ccccc3c(=O)n2-c2cccc(O)c2)ccc1O | 1.26µM* | ? | 0.0 | ? | ? | 176.6%
O=C(Cc1coc2cc(O)ccc12)N1CCN(S(=O)(=O)c2ccc(Br)cc2)CC1 | . | 11.2µM* | -32.7 | . | . | .
O=C(CSC1=NCCS1)c1ccc(Cl)cc1 | -17.7% | ? | 41.9 | -0.1% | i | -16.7%
CCOc1ccc(CC(=O)Nc2c(C(=O)c3ccc(C)cc3)oc3ccccc23)cc1OCC | 14.1%[46.1 µM] | . | -62.8* | ? | -3.3% | -7.1%
CCC(=O)Nc1c(C(=O)Nc2cccc(OC)c2)oc2ccccc12 | -19.5% | -29.3% | 66.6 | 4.6% | . | .
Cc1ccc(-n2c(/C=C/c3ccc(Br)s3)nc3ccccc3c2=O)cc1C | ? | . | -64.8* | . | -19.1% | -22.7%
c1ccc(-c2cn3nc(-c4ccccc4)sc3n2)cc1 | ? | ? | . | ? | -6.0% | -15.4%
CC1(C)Cc2nc3sc4c(OCc5ccccc5)ncnc4c3cc2CO1 | 0.1% | 6.3% | -7.6 | 14.6% | . | .
CCOC(=O)c1oc2ccc(Br)cc2c1NC(=O)CN1CCN(C)CC1 | -8.9% | 10µM* | 24.0 | ? | . | -6.0%
CN1CCN(CC(=O)Nc2c(C(=O)c3ccccc3)oc3ccccc23)CC1 | ? | 11.2µM* | ? | ? | 13.4% | -22.7%
Cc1cccc(NC(=O)c2ccc(F)c(S(=O)(=O)NCc3ccco3)c2)c1 | . | ? | -14.2 | . | . | .
COC(=O)c1c(C)nc(C)c2c(=O)oc3c(c12)CCCC3 | . | . | . | 13.0% | . | .
O=C(/C=C/c1ccc(F)cc1)NCC1Cc2cccc(-c3ncccn3)c2O1 (stereo not given) | . | . | . | . | -18.0% | -8.0%
COc1ccc(OC)c(CCNC(=O)C(C)n2nc(C)c3c(C)n(-c4ccc(C)cc4)nc3c2=O)c1 (stereo not given) | -15.7%[46.1 µM] | 2.82µM* | -76.7*! | . | -22.3%[7.34 µM] | -28.3%[7.34 µM]
O=c1c2c([nH]c3ccc(Br)cc13)CCCC2 | ? | -24.1% | 47.5 | -24.7% | . | -8.7%
Cc1ccc(NC(=O)CSc2nc3nccnc3c(=O)n2CCc2c[nH]c3ccccc23)c(C)c1 | 2.6%[46.1 µM] | . | 2.3 | . | -19.9% | -19.1%
CCOC(=O)Cc1csc(NC(=O)c2c(O)c3ccccc3n(CCC(C)C)c2=O)n1 | -10.1% | 10µM* | -2.2 | ? | i | -12.2%
SMILES | LASV entry inh | HCV inh | HCMV inh | MARV entry inh | VACV mCherry inh | Vaccinia Venus
CC(C)(C)c1ccc(/C=C2\Oc3cc(O)ccc3C2=O)cc1 | ? | ? | -91.5* | ? | -29.5% | ?
C/C(N)=C(/C#N)C(=O)COC(=O)Cc1coc2ccc3ccccc3c12 | -7.5% | -22.1% | -68.3* | ? | -4.2% | -1.7%
Nc1c(Cl)nc(-c2ccccc2)nc1Cl | . | ? | -72.2* | . | i | -5.6%
CCN1C2=C(C=C/C1=C1\C(=O)N(C)C(=S)N1C1CCCCC1)CCCC2 | . | . | . | 1.8%[46.1 µM] | . | .
CCOC(=O)Cc1csc(NC(=O)C(CC(C)C)NC(=O)C2CCCCC2)n1 (stereo not given) | . | 14.1µM* | -35.9 | . | . | .
CC[n+]1c(/C=C2\C=C(C)CC(C)(C)C2)sc2ccccc21 | 9.2µM* | 6.31µM* | -18.5 | ? | i | -9.9%
Brc1ccc2[nH]c3c(c2c1)CCC3 | 8.91µM* | ? | -70.1* | ? | -10.1% | 7.5%
CCNC(=O)C1(C)CCN1CCS(=O)(=O)c1ccc(C)cc1 (stereo not given) | . | . | -102.5* | . | -8.3% | -3.5%
COc1ccc(CCNC(=O)Cn2nc(C)c3c(C)n(-c4ccc(C)cc4)nc3c2=O)c(OC)c1 | ? | . | -91.1* | . | -27.7% | ?
C=Cc1ccc(Cn2c(=O)n(-c3cccc(C)c3)c(=O)c3c2c2cc(C)ccc2n3C)cc1 | -24.1%[46.1 µM] | . | -7.5 | . | -9.2% | -14.9%
O=C(Nc1ccccc1)c1ccccc1NS(=O)(=O)c1ccc(Cl)s1 | ? | ? | -63.8* | 20µM* | ? | ?
Cc1ccccc1-n1c(/C=C/c2ccc(O)cc2)nc2ccccc2c1=O | ? | . | -91.6* | . | -28.9% | -8.3%
CCOC(=O)c1c(C)[n+](-c2ccc(C)cc2)c(CC)c2cc(OC)c(OC)cc12 | . | ? | -81.3* | . | . | .
Cc1ccccc1NC(=O)CSc1nc(-c2ccc(F)cc2)nc2c1Cc1ccccc1O2 | 7.4%[46.1 µM] | . | 39.9 | 2.5%[46.1 µM] | -6.0% | -9.0%
O=C(NC1c2ccccc2-c2ccccc21)N1CCCCC1 | 1.7% | 17.8% | -19.3 | 6.4% | 7.08µM* | ?
Cc1ccccc1-n1c(/C=C/c2ccccn2)nc2ccccc2c1=O | . | -22.5% | -101.9* | . | ? | ?
Cc1nc2nc[nH]n2c(=O)c1NS(=O)(=O)c1ccc(Br)cc1 | -3.5%[46.1 µM] | . | 11.8 | 6.8%[46.1 µM] | -9.8% | -6.4%
CCOC(=O)c1cccn1C1C(=O)N(Cc2ccc(OC)cc2)c2ccc(OC)cc21 (stereo not given) | . | . | -5.6 | . | . | .
COc1ccccc1-n1c(/C=C/c2ccc(O)cc2)nc2ccccc2c1=O | ? | ? | -32.5 | ? | -0.2% | -6.3%
O=C(CSc1nnc(-c2cccs2)n1CC1CCCO1)N1CCCC1 (stereo not given) | 3.9% | 32.1% | -4.9 | 1.4%[46.1 µM] | -12.1% | -10.8%
CCc1nc(OCc2ccccc2)c2sc3nc4c(cc3c2n1)COC(C)(C)C4 | 21.8%[14.3 µM] | . | -25.3 | 16.4µM* | -15.6% | -8.0%
Cc1ccc2c(CC(=O)N3CCN(S(=O)(=O)c4cccs4)CC3)coc2c1 | -13.8% | -2.3% | 10.9 | -18.3%[46.1 µM] | . | -14.7%
Cc1ccc(NC(=O)c2ccccc2NS(=O)(=O)c2ccc(Cl)s2)cc1 | ? | 11.2µM* | -98.2* | 10µM* | ? | ?
O=C(Nc1cccc(Cl)c1)c1ccc(F)c(S(=O)(=O)NCc2cccs2)c1 | ? | ? | -92.8* | ? | -18.5% | ?

Source: PubChem BioAssay
